PubChem BioAssay (NCI)
The panel holds about 83,000 compounds, 20% with a hit somewhere; the sample as a whole holds those more often.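 Treatment: one concentration, 48 hours, 96-well format. Scoring: percent growth, with anything below 10 considered active.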 Active and inactive are the calls of the source.

system: SF-268 CNS; experiment: NCI-60 one-dose screen, 48 h (100 = growth as untreated, 0 = no growth, -100 = all killed); details: 10 µM unless noted

Row | Structure (SMILES) | growth
1 | C[C@H](c1nc2ccc(C#N)cc2[nH]1)[C@H]1CC[C@H]2[C@@H]3CCC4=CC(=O)CC[C@]4(C)[C@H]3CC[C@]12C | 78.5% (inactive)
2 | O=c1cc(C(F)(F)F)c2cc(-c3cc4ccccc4c(=O)o3)c(O)cc2o1 | 79.2% (inactive)
3 | Nc1ccc(-c2ccncc2)cc1NC(=O)N1CCCC1 | 93.3% (inactive)
4 | COc1cccc(-c2cn3nc(-c4cn(C)c5ccccc45)sc3n2)c1 | 94.8% (inactive)
5 | CC(C)(C)c1ccc(S(=O)(=O)Oc2ccc(-c3sc4cc(OS(=O)(=O)c5ccc(C(C)(C)C)cc5)ccc4c3C(=O)c3ccc(OCCN4CCCCC4)cc3)cc2)cc1 | 102% (inactive)
6 | CCN(CC)CCn1c2ccc(OC)cc2c2sc3cc(O)ccc3c(=O)c21 | 38.5% (inactive)
7 | C=C1C(=O)O[C@H]2[C@H]1CC/C(COC(=O)NCc1ccc(Cn3c(=O)sn(-c4ccc(I)cc4)c3=O)cc1)=C\CC[C@@]1(C)O[C@@H]21 | 87.1% (inactive)
8 | O=C(Nc1nc(Cl)nc(Nc2ccc(N3CCOCC3=O)cc2)n1)c1ccc(Cl)s1 | 95.9% (inactive)
9 | COc1cc(OC)c2c(=O)c3c(CC=C(C)C)cc(OC)c(O)c3oc2c1 | 93.6% (inactive)
10 | O=S(=O)(Nc1cc(Sc2nc3ccccc3s2)c(O)c2ccccc12)c1ccc2ccccc2c1 | 95.4% (inactive)
11 | Nc1cccc(-c2ccc(COc3ccc(CC4SC(=O)NC4=O)cc3)cc2)c1 (configuration not stated) | 70.6% (inactive)
12 | COc1ccc(-c2nc(SCC(=O)Nc3nc4ccc(C)cc4s3)[nH]c(=O)c2C#N)cc1OC | 95.9% (inactive)
